Here are results for 55 molecules from PubChem BioAssay AID689 (Sanford-Burnham Center for Chemical Genomics, 2007).

The campaign covered roughly 62,000 compounds. About 80 (0.1%) were called active. A selection follows. Entries with a potency or affinity are not part of this list. Values without a mark were called inactive. No rule for the calls is given here.

The target of this test is Ephrin type-A receptor 4 (Mus musculus) (UniProt Q03137). Briefly: inhibitors of EphA4 binding to KYL peptide, primary screen, biochemical, colorimetric, mouse EphA4 (AID 689). The following applies: EphA4-AP binding to KYL peptide, pNPP A405, at 10 µM, hits give high values.
Chain of Ephrin type-A receptor 4 (Mus musculus) (Q03137 whole entry, looked up): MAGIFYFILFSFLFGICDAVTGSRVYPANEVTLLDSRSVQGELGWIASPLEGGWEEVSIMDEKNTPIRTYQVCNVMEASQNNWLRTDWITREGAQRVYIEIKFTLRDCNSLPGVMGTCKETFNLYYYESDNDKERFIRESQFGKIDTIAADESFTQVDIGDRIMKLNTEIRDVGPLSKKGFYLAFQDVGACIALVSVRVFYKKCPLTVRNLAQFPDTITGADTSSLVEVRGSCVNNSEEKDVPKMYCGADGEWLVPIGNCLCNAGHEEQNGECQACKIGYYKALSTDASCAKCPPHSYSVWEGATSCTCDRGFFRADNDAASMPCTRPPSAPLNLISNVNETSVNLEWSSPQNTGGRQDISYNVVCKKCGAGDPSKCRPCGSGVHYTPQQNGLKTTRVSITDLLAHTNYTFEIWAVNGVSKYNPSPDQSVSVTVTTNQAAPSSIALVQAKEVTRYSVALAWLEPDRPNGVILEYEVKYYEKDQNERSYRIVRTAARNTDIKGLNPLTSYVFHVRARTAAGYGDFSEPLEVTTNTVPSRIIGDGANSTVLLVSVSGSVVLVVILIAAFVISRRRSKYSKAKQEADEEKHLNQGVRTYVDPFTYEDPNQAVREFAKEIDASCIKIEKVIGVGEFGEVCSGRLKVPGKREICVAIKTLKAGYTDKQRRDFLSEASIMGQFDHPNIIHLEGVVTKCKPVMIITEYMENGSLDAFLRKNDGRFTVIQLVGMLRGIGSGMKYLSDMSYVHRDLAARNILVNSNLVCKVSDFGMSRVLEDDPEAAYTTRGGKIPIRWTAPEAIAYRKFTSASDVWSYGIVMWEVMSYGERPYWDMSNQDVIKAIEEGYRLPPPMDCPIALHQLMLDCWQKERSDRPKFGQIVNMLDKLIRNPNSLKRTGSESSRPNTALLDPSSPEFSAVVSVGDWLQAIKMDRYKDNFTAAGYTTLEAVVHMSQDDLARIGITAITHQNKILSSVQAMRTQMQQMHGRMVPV
In general, inhibition refers to the drop in the measured response relative to a control, in per cent. As to `O=C(NC1CCCCCCC1)C1CCCN(S(=O)(=O)c2cnc[nH]2)C1` (stereo not given), the inhibition was -3.1%. Then `COc1ccc(C)cc1NC(=O)C1CC(=O)N(Cc2ccco2)C1` (stereo not given), with -16.4%. As for `O=C1CCCC2=C1C(c1ccco1)Nc1ccc(C(=O)c3ccccc3)cc1N2` (stereo not given), the inhibition was -4.7%. In the case of `O=C1CCCC2=C1C(c1cccs1)Nc1ccc3ncccc3c12` (stereo not given), the inhibition was -5.1%. Then `CC1(C)N=C(c2ccc(Cl)cc2Cl)C(=O)N1`, with -8.8%; and `CCOc1ccccc1NC(=S)N1CCC(NC(=O)NC23CC4CC(CC(C4)C2)C3)CC1`, with -4.6%; and `O=C(c1ccc2c(c1)OCO2)N1CCC(CN2C(=O)c3cccc4cccc(c34)C2=O)CC1`, with -13.5% [this sample at 5 µg/mL]. For `Cc1ccc2nc(NC3=NCN(Cc4ccccc4)CN3)nc(C)c2c1`, the inhibition is 1.1%. On to `CN1C(=O)/C(=C2\SC(=S)N(CC3CCCO3)C2=O)c2ccccc21` (stereo not given), for which the inhibition was -3.2%. For `O=C1/C(=C\c2ccc(-c3ccccc3Cl)o2)SC(=S)N1Cc1ccccc1`, the inhibition was 18.2% [this sample at 5 µg/mL].

For `Cc1ccccc1OCC(=O)Nc1ccc2c(c1)Cc1ccccc1-2`, the inhibition was -9.2%. Then `Cc1c(NC(=O)CC(=O)Nc2c(C)n(C)n(-c3ccccc3)c2=O)c(=O)n(-c2ccccc2)n1C`, with 0.3%. Regarding `Cc1c(NC(=S)N/N=C/c2ccc(O)cc2)c(=O)n(-c2ccccc2)n1C`, the inhibition was -1.6%. Turning to `COc1ccccc1-c1nnc2n1N=C(c1ccc(O)c(O)c1)CS2`, the inhibition was -9.2%. For the molecule `COc1cc(/C=c2\sc3nc4ccccc4n3c2=O)ccc1OS(=O)(=O)c1ccccc1`, the inhibition is 10.7% [this sample at 5 µg/mL]. Regarding `COc1cc(/C=c2\sc3nc4ccccc4n3c2=O)ccc1OCCOc1ccccc1`, the inhibition was -2.3% [this sample at 5 µg/mL]. As to `COCCNC(=O)CN(C(=O)CCC(=O)Nc1nccs1)c1ccccc1OC`, the inhibition was -10.3%. The value for `CN1/C(=C\C=Nc2ccccc2)C(C)(C)c2ccccc21` was 4%; that for `CCN1C(=O)/C(=C/C=C2/SCCN2C)SC1=S` was -7.6%; that for `CN1/C(=C\C=[N+](C)c2ccccc2)C(C)(C)c2ccccc21` was -36.4%. As for `CCN1C(=O)/C(=C\c2cccc(C)c2)SC1=S`, the inhibition is -1.5% [this sample at 5 µg/mL].

On to `COc1ccc(C(=O)NCCCn2ccnc2)cc1`, for which the inhibition was 3%.

With `O=C(Nc1ccccc1)N1CCC(C(=O)N2CCN(S(=O)(=O)c3cccc(F)c3)CC2)CC1`, the inhibition was -6.6%. Turning to `COc1ccc(OC)c(NC(=O)CN(c2ccccc2)S(=O)(=O)c2ccccc2[N+](=O)[O-])c1`, the inhibition is -12.2% [this sample at 5 µg/mL]. Regarding `CCOC(=O)C1CCCN(C(=O)COc2ccccc2O)C1` (stereo not given), the inhibition was -0.6%. Regarding `CCN(CC)CCCN(Cc1cc2cc3c(cc2[nH]c1=O)OCCO3)C(=O)Nc1ccc(F)cc1`, the inhibition was 9.2%. As for `COCCN(Cc1cc2cc3c(cc2nc1Cl)OCO3)C(=O)Nc1ccccc1OC`, the inhibition was -13.8%.

For `Cc1ccc(-n2ncnc2-c2cccc(Cl)c2)cc1Cl`, the inhibition was 0.3% [this sample at 5 µg/mL]. The value for `COc1ccccc1-c1c(C(F)(F)F)oc2c(CN3CCCC3)c(O)ccc2c1=O` was -1.3% [this sample at 5 µg/mL]; that for `O=C1SC(c2ccccc2)=N/C1=C/c1ccco1` was -12.4%; that for `CCCSC1=N/C(=C\c2ccsc2)C(=O)S1` was -0.1%. Regarding `COc1ccc(-c2nnc3n2N=C(C)CS3)cc1OC`, the inhibition is -3.7%. Turning to `N#CC(C(=O)OC1CCCCC1)c1nc2ccccc2nc1N1CCOCC1` (stereo not given), the inhibition is -17.3%. In the case of `CC1CCN(c2nc3ccccc3nc2C(C#N)C(=O)OC2CCCCC2)CC1` (stereo not given), the inhibition is 42.2%. `COCCOC(=O)C(C#N)c1nc2ccccc2nc1N1CCCC1` (stereo not given): the inhibition was 20.7%.

Regarding `CCC(CC)COC(=O)C(C#N)c1nc2ccccc2nc1N1CCOCC1` (stereo not given), the inhibition is 48.9%.

For `C=CCN1C(=O)[C@]2(c3ccccc31)C1CCCC=C1C(C#N)=C(N)C2(C#N)C#N` (stereo not given in full), the inhibition was -6.6%. The value for `CC(=O)Nc1ccc(S(=O)(=O)N2CCN(C34CC5CC(CC(C5)C3)C4)CC2)cc1` was -1.8%; that for `COc1ccc(C(CC(=O)Nc2ccc(F)cc2)c2ccccc2)cc1` (stereo not given) was -16.8%; that for `O=C(CSc1nnc(-c2ccc(S(=O)(=O)N3CCOCC3)cc2)o1)c1ccccc1F` was -15.3%. Regarding `CCOC(=O)c1c(NC(C)=O)sc2c1CCCNC2=O`, the inhibition was 12.2%. For `CCCCC(=O)Nc1sc2c(c1C(=O)OCC)CCC(C=O)=C2Cl`, the inhibition is -6.4%. For `CC(C)OP(=O)(c1ccc(N(C)C)cc1)C(O)c1ccncc1` (stereo not given), the inhibition is -19.9%. As for `COc1ccc(N2CCN(C(=O)c3csc4ccccc34)CC2)cc1`, the inhibition was -8.7%. Take `Cc1ccc(S(=O)(=O)N(Cc2ccccc2)c2ccccc2C(=O)NCc2ccc(Cl)cc2)cc1`: the inhibition is 22% [this sample at 5 µg/mL].

For `Cc1ccc2cc(C#N)c(N3CCCN(C(=O)C4CCCO4)CC3)nc2c1` (stereo not given), the inhibition is 2.7%. Regarding `COc1cc(C(=O)N2CCCN(c3nc4cc(C)ccc4cc3C#N)CC2)cc(OC)c1OC`, the inhibition was 1.5%. For `CCOc1ccc2oc(C)c(C(=O)OC(C)C)c2c1`, the inhibition was -14.8% [this sample at 5 µg/mL]. Regarding `O=S(=O)(c1ccc(Cl)cc1)N1CCN(c2ccccn2)CC1`, the inhibition is 11% [this sample at 5 µg/mL]. On to `Cc1cc([N+](=O)[O-])nn1CC(=O)NNC(=S)Nc1ccc(Cl)cc1`, for which the inhibition was -10.8%. Turning to `COc1ccc(N2Cc3cccc(C(=O)N4CCN(C(=O)c5ccco5)CC4)c3C2=O)cc1`, the inhibition was 11.2%. In the case of `COc1ccc(N2Cc3cccc(C(=O)N4CCOCC4)c3C2=O)cc1`, the inhibition is 7.2%. Turning to `Cn1c(SCC(=O)N2CCOCC2)nc2cccnc21`, the inhibition was 2.2%. With `O=C(OCc1ccccc1)Sc1nnc(-c2ccc(Br)cc2)o1`, the inhibition was -5.7% [this sample at 5 µg/mL]. `CCOC(=O)CSc1nnc(-c2ccc(Br)cc2)o1`: the inhibition was 5.7% [this sample at 5 µg/mL].
